Only a selection was taken, and hits are over-represented in it overall.
TDP-43 rescue – inhibitors of TDP-43 toxicity in yeast | yeast TDP-43 toxicity rescue, BacTiter-Glo growth, 24 h | Potency, µM (top dose mostly 46.1 µM), hits mostly activators | 45,000 compounds, 0.45% hits | AID 1347073; active = well fitted activation curve with a large enough effect; also: nearly all actives have a fitted effect of over 55% in size
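TDP-43-expressing yeast, pregrown in raffinose, seeded at OD600 0.02 in galactose medium with compound for 24 hr at 30 deg C. Growth read by BacTiter-Glo luminescence, so rescue of toxicity appears as activation.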
A number is an active result; – = inactive.

SMILES	TDP-43 rescue
COc1ccccc1-c1c(C)nn2c(C(F)(F)F)cc(-c3ccccc3)nc12	–
CCCNC(=O)C1(C)CCCN(C(=O)COCc2ccccc2)C1 (configuration not stated)	–
S=C(NCc1ccc(Cl)cc1)Nc1ccccc1	13µM
COc1cc(OC)cc(C(=O)N2CCC(N3CCN(c4ccccc4OC)CC3)CC2)c1	–
COc1ccc(N(CC(=O)NN=C2CCN(C)CC2)S(=O)(=O)c2ccccc2)c(OC)c1	–
COc1ccc(-c2csc3ncnc(N4CCN(CCO)CC4)c23)cc1	–
COc1ccccc1NC(=O)CSc1n[nH]c(-c2ccco2)n1	–
O=S(=O)(CC(CN1CCCCC1)N1CCCCC1)c1ccc2ccccc2c1 (configuration not stated)	–
COc1ccc(OC2(C)CCN(Cc3ccccc3OC(F)F)C2)cc1 (configuration not stated)	–
C/C(=C\C(=S)Nc1ccccc1)Nc1ccc2ccccc2c1	14µM
COc1cc2c(cc1OC)CN(C(=O)Nc1ccccc1Cl)CC2	13µM
Cc1cc(C)c2oc(-c3ccc(NC(=O)COc4ccccc4C)cc3)nc2c1	–
CN1CCN(c2ccc([N+](=O)[O-])cc2C(=O)c2ccccc2)CC1	–
COc1ccc(C(C(=O)NC2CCCC2)N(Cc2cccnc2)C(=O)c2snc(C(N)=O)c2N)cc1 (configuration not stated)	–
COc1ccc2c(c1OC)C(=O)N(c1cccc(NC(C)=O)c1)C2	–
Cc1ccc(OCC(=O)NCCCNC(=O)c2ccncc2)cc1	–
CC1CCN(S(=O)(=O)c2ccc3c(c2)CCN3C(=O)Nc2ccc(Br)cc2)CC1	–
CNC(CC(=O)c1ccc([N+](=O)[O-])cc1)C(Cl)(Cl)Cl (configuration not stated)	–
O=S(=O)(Cc1ccccc1)N(O)c1ccccc1	–
O=C(Nc1ccc2ccccc2c1)c1ccccc1O	–
COc1ccc(C2=NC(C)(C)N(CC(=O)Nc3ccc(F)c(F)c3)C2=O)cc1	–
COc1cccc(NC(=O)NC2CCN(CC(=O)Nc3ccccc3[N+](=O)[O-])CC2)c1	–
COc1ccccc1N1CCN(C(=O)c2ccc3[nH]c4c(c3c2)CCCC4)CC1	18µM
COc1ccccc1N1CCN(c2cnccn2)CC1	–
COc1ccccc1N1CCN(C(=O)c2ccc(NS(=O)(=O)c3ccc(C)cc3)cc2)CC1	–
SMILES	TDP-43 rescue
O=C(COc1ccc2ccccc2c1)NNC(=O)C(=O)Nc1ccccc1	–
COc1ccc(Cl)cc1NC(=O)CSC1=NN2CCCC(=O)N=C2S1	14µM
NS(=O)(=O)c1ccc(NC(=O)COC(=O)c2ccc(S(=O)(=O)N3CCOCC3)cc2)cc1	–
COc1ccc(-c2csc3ncnc(N4CCN(c5ccccc5OC)CC4)c23)cc1	14µM
CCOc1ccccc1NC(=O)CSC1=NN2CCCC(=O)N=C2S1	–
COc1cccc(N2CCN(C(=O)Nc3ccccc3Cl)CC2)c1	–
Cc1ccc(C)c(Cn2c(=O)n(CCCCCC(=O)NCc3ccc4c(c3)OCO4)c(=O)c3sccc32)c1	–
COc1ccccc1-c1nc2cc3ccccc3cc2nc1-c1ccccc1OC	–
COc1ccc(C(=O)c2cc([N+](=O)[O-])ccc2N2CCCC2)cc1	–
CCN(C(=O)CN1C(=O)c2ccccc2Sc2ccc(C(=O)OC)cc21)c1cccc(C)c1	–
CCCCOc1ccc(N2C(=O)CC(NCc3ccncc3)C2=O)cc1 (configuration not stated)	–
N#CCCN(C(=O)Nc1ccc(Cl)c(Cl)c1)c1ccccc1	–
COc1ccccc1-c1cn(C(C)(C)C)nc1C	11µM
CCNC(=S)Nc1ccc(Cl)cc1	–
COc1ccc(C)cc1Nc1nc(-c2c[nH]c3ccccc23)cs1	–
O=C(NNC(=S)NC(=O)c1cccc([N+](=O)[O-])c1)c1ccc(Br)cc1	–
N#Cc1cccc(NC(=O)c2cncn2-c2ccccc2)c1	–
Cc1cc(F)ccc1Nc1nc2ccc(Cl)cc2n2cnnc12	–
S=C(NCc1ccccc1)NCc1ccc(CNC(=S)NCc2ccccc2)cc1	–
COc1ccc(OC)c(NC(=O)CSC2=NN3CCCC(=O)N=C3S2)c1	–
NC(=S)N/N=C1\CC(c2ccc3c(c2)OCCO3)Oc2ccc(F)cc21 (configuration not stated)	–
Cc1ccc(C(=O)c2cc([N+](=O)[O-])ccc2N2CCOCC2)cc1C	22µM
CC(C)CC(=O)NC(=S)NNC(=O)c1ccc([N+](=O)[O-])cc1	11µM
COc1cc2c(cc1OC)CN(C(=O)Nc1ccccc1)CC2	–
COCCN=c1scc(-c2cc(OC)ccc2OC)n1/N=C/c1c[nH]c2ccccc12	20µM
CCOc1cc(-c2nc(C)c(C(C)=O)n2O)ccc1OCC(=O)Nc1ccccc1	11µM
CC(=O)NC(c1ccc(F)c(F)c1)c1nc(-c2cnc3ccccc3c2)cs1 (configuration not stated)	–
COCCNC(=O)C1CCCN(C(=O)c2ccc3sccc3c2)CC1 (configuration not stated)	–
CCOc1ccc(NC(=O)CNC(=O)COc2ccccc2)cc1	–
CC(C)Oc1ccc(Br)cc1C(=O)N/N=C/c1c[nH]c2ccccc12	–
